Consider four compounds from PubChem BioAssay (NCATS).

Inconclusive results are not listed. Active and inactive are the calls of the source. Unless noted, the call rests on the fitted dose curve.

Cytochrome P450 3A4 (Homo sapiens), sequence (P08684 whole entry, looked up): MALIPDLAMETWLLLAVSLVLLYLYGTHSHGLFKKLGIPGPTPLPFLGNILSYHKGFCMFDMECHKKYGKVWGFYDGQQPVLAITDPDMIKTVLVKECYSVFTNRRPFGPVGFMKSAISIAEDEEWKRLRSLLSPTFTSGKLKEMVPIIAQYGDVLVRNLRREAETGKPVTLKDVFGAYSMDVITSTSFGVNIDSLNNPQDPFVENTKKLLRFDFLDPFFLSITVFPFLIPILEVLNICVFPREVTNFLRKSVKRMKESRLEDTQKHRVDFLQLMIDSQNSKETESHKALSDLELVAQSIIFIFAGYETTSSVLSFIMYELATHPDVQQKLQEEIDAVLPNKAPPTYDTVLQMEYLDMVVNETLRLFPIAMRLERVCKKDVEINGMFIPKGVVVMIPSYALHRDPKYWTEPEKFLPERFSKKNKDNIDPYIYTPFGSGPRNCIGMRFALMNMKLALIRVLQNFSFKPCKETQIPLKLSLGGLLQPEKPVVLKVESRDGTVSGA
Cytochrome P450 1A2 (Homo sapiens), sequence (P05177 whole entry, looked up): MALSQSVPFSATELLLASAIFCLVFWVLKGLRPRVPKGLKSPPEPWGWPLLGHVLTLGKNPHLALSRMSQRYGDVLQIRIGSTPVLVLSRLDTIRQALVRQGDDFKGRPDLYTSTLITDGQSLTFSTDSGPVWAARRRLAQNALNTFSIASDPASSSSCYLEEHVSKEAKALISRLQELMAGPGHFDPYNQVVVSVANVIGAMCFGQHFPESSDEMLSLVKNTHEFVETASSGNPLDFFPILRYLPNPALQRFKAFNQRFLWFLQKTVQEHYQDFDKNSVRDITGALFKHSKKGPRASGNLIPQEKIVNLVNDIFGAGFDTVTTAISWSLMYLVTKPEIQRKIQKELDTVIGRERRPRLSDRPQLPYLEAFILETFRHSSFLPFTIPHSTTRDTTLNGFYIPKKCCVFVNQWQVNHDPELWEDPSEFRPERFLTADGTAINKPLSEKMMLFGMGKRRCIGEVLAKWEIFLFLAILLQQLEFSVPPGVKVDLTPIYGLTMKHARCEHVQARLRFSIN

One test addresses Cytochrome P450 1A2 (Homo sapiens) (UniProt P05177). The test can be described thus: p450-cyp1a2 (AID 410). Further: potency means the concentration at half of the fitted maximal effect.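 On activity change, negative = inhibition: -100% = full effect of reference inhibitor.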 Particulars: recombinant CYP1A2, luciferin-ME demethylation, luminescence; series mostly up to 57 µM; activity change, negative = inhibition: at the top concentration. In a few lines:
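Human CYP1A2 (20nM) demethylated Luciferin-ME at its Km (100uM) in 100mM KPO4. After 10 min compound preincubation, NADPH regeneration ran the reaction 60 min at room temperature. Luciferin was read by luminescence, normalized to 57 uM furafylline.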
Consider `O=C(Nc1ccc(C(=O)Nc2ccc(C(=O)Nc3ccc(S(=O)(=O)O)c4cc(S(=O)(=O)O)cc(S(=O)(=O)O)c34)cc2)cc1)Nc1ccc(C(=O)Nc2ccc(C(=O)Nc3ccc(S(=O)(=O)O)c4cc(S(=O)(=O)O)cc(S(=O)(=O)O)c34)cc2)cc1`, for which the Potency was 31.6 µM (active).

For the compound `O=C(O)c1c(Br)c(Br)c(Br)c(Br)c1C1c2ccc(O)cc2Oc2cc(O)ccc21`, the activity change, negative = inhibition was -6.8% [at 2.29 µM] (inactive).

Consider `O=C(Nc1cc(C(=O)Nc2ccc(S(=O)(=O)O)cc2S(=O)(=O)O)cc(C(=O)Nc2ccc(S(=O)(=O)O)cc2S(=O)(=O)O)c1)Nc1cc(C(=O)Nc2ccc(S(=O)(=O)O)cc2S(=O)(=O)O)cc(C(=O)Nc2ccc(S(=O)(=O)O)cc2S(=O)(=O)O)c1`, for which the Potency was 31.6 µM (active).

The target in the next test is Glucocorticoid receptor (Homo sapiens) (UniProt P04150). The experiment in a line: GR-GFP Redistribution (AID 450;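 active means compounds whose dose series gives a full or clear partial fitted curve of increased nuclear translocation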; further: potency means the concentration at half of the fitted maximal effect). Particulars: U2OS GR-GFP nuclear translocation, laser cytometry, 2 h.
Glucocorticoid receptor (Homo sapiens), sequence (P04150 whole entry, looked up): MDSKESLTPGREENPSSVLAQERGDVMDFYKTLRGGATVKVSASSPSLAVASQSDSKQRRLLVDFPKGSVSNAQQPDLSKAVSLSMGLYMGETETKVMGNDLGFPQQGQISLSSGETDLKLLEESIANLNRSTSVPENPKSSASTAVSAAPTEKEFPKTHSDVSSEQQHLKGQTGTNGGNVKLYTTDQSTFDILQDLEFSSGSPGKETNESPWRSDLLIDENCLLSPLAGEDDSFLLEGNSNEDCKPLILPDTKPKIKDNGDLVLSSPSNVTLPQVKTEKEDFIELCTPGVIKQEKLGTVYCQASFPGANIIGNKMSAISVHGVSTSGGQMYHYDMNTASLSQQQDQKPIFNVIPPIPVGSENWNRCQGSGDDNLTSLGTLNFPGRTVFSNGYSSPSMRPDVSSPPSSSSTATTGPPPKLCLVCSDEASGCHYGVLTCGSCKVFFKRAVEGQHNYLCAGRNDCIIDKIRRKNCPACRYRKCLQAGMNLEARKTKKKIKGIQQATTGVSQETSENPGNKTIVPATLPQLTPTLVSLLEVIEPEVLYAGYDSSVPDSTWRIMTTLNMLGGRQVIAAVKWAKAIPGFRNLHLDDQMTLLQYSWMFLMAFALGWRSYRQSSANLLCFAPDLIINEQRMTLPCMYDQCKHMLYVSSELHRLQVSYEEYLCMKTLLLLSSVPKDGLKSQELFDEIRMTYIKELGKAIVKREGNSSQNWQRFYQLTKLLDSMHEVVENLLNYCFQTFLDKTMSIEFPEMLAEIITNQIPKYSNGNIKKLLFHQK
As to `O=C(Nc1ccc(C(=O)Nc2ccc(C(=O)Nc3ccc(S(=O)(=O)O)c4cc(S(=O)(=O)O)cc(S(=O)(=O)O)c34)cc2)cc1)Nc1ccc(C(=O)Nc2ccc(C(=O)Nc3ccc(S(=O)(=O)O)c4cc(S(=O)(=O)O)cc(S(=O)(=O)O)c34)cc2)cc1`, the Potency is > 46 µM (inactive).

On to `O=C(O)c1c(Br)c(Br)c(Br)c(Br)c1C1c2ccc(O)cc2Oc2cc(O)ccc21`, for which the Potency is > 46 µM (inactive).

On to `O=C(Nc1cc(C(=O)Nc2ccc(S(=O)(=O)O)cc2S(=O)(=O)O)cc(C(=O)Nc2ccc(S(=O)(=O)O)cc2S(=O)(=O)O)c1)Nc1cc(C(=O)Nc2ccc(S(=O)(=O)O)cc2S(=O)(=O)O)cc(C(=O)Nc2ccc(S(=O)(=O)O)cc2S(=O)(=O)O)c1`, for which the Potency was > 46 µM (inactive).

Another test has the same target. The experiment in a line: GR-EFC Redistribution (AID 451). Further: potency means the concentration at half of the fitted maximal effect. Particulars: CHO-K1 GR-EFC translocation, beta-gal luminescence, 2 h. An outline of the steps: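 Translocation of GR-ED fusion to nuclear EA restores b-gal, read by luminescence after 1 h room-temperature detection. Engineered CHO-K1 biosensor cells, 1,000/well, exposed 2 h at 37 C to titrations up to 46 uM final.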
Take `O=C(Nc1ccc(C(=O)Nc2ccc(C(=O)Nc3ccc(S(=O)(=O)O)c4cc(S(=O)(=O)O)cc(S(=O)(=O)O)c34)cc2)cc1)Nc1ccc(C(=O)Nc2ccc(C(=O)Nc3ccc(S(=O)(=O)O)c4cc(S(=O)(=O)O)cc(S(=O)(=O)O)c34)cc2)cc1`: the Potency was > 46 µM (inactive).

In the case of `O=C(O)c1c(Br)c(Br)c(Br)c(Br)c1C1c2ccc(O)cc2Oc2cc(O)ccc21`, the Potency was > 9.22 µM (inactive).

For the compound `O=C(Nc1cc(C(=O)Nc2ccc(S(=O)(=O)O)cc2S(=O)(=O)O)cc(C(=O)Nc2ccc(S(=O)(=O)O)cc2S(=O)(=O)O)c1)Nc1cc(C(=O)Nc2ccc(S(=O)(=O)O)cc2S(=O)(=O)O)cc(C(=O)Nc2ccc(S(=O)(=O)O)cc2S(=O)(=O)O)c1`, the Potency was > 46 µM (inactive).

In the next test the target is Cytochrome P450 3A4 (Homo sapiens) (UniProt P08684). The experiment in a line: qHTS Assay for Activators of Cytochrome P450 3A4 (AID 885; active means well fitted activation curve with a large enough effect; further: nearly all actives have a fitted effect of over 65% in size). The following applies: recombinant CYP3A4, Luciferin-PPXE luminescence, 60 min; series mostly up to 57.1 µM; activity change, positive = activation: at the top concentration. An outline of the steps:
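20nM CYP3A4 + 25uM Luciferin-PPXE (=KM), 200mM KPO4; cpd 10 min RT; NADPH regen, 60 min RT; stop w/ detection buffer, 20 min; luminescence. Normalized to 57 uM ketoconazole.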
For `O=C(O)c1c(Br)c(Br)c(Br)c(Br)c1C1c2ccc(O)cc2Oc2cc(O)ccc21`, the activity change, positive = activation is -36% [at 11.4 µM] (inactive).

Take `O=C(Nc1cc(C(=O)Nc2ccc(S(=O)(=O)O)cc2S(=O)(=O)O)cc(C(=O)Nc2ccc(S(=O)(=O)O)cc2S(=O)(=O)O)c1)Nc1cc(C(=O)Nc2ccc(S(=O)(=O)O)cc2S(=O)(=O)O)cc(C(=O)Nc2ccc(S(=O)(=O)O)cc2S(=O)(=O)O)c1`: the “activity change, positive = activation” value is -43.5% (inactive).

`O=c1c(O)cc(C2Oc3cc(O)cc(O)c3CC2O)cc2c(C3Oc4cc(O)cc(O)c4CC3O)cc(O)c(O)c12` (stereo unspecified): the “activity change, positive = activation” value is -92.1% (inactive).

Tested on in a further test: not listed separately
The experiment in a line: qHTS Assay for Lipid Storage Modulators (AID 1519). On activity change, negative = inhibition: on the % scale 0 is the no-effect control and ±100 the full control effect. The following applies: Drosophila S3 cells, BODIPY lipid droplet/cell ratio, laser cytometry; at 57.5 µM (top of the series); cells loaded with oleic acid. In a few lines: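 Cells seeded at 5,000 per well were treated with compounds over a concentration series and loaded with oleic acid (400 uM, as added). Lipid droplet fluorescence (488 nm excitation, 500-530 nm channel) was read by laser-scanning cytometry and normalized to 20 uM Triacsin C.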
On the technique in general: qHTS replaces the single test concentration by a dilution series.
For `O=C(Nc1ccc(C(=O)Nc2ccc(C(=O)Nc3ccc(S(=O)(=O)O)c4cc(S(=O)(=O)O)cc(S(=O)(=O)O)c34)cc2)cc1)Nc1ccc(C(=O)Nc2ccc(C(=O)Nc3ccc(S(=O)(=O)O)c4cc(S(=O)(=O)O)cc(S(=O)(=O)O)c34)cc2)cc1`, the activity change, negative = inhibition is 5.27% (inactive).

Take `O=C(Nc1cc(C(=O)Nc2ccc(S(=O)(=O)O)cc2S(=O)(=O)O)cc(C(=O)Nc2ccc(S(=O)(=O)O)cc2S(=O)(=O)O)c1)Nc1cc(C(=O)Nc2ccc(S(=O)(=O)O)cc2S(=O)(=O)O)cc(C(=O)Nc2ccc(S(=O)(=O)O)cc2S(=O)(=O)O)c1`: the activity change, negative = inhibition is 10.5% (inactive).

For the compound `O=c1c(O)cc(C2Oc3cc(O)cc(O)c3CC2O)cc2c(C3Oc4cc(O)cc(O)c4CC3O)cc(O)c(O)c12` (stereo unspecified), the activity change, negative = inhibition was 11.1% (inactive).

The test is the same for the next values; noted with them: Drosophila S3 cells, BODIPY lipid droplet/cell ratio, laser cytometry; measured here: cell count channel max response; cells loaded with oleic acid.
In the case of `O=C(Nc1ccc(C(=O)Nc2ccc(C(=O)Nc3ccc(S(=O)(=O)O)c4cc(S(=O)(=O)O)cc(S(=O)(=O)O)c34)cc2)cc1)Nc1ccc(C(=O)Nc2ccc(C(=O)Nc3ccc(S(=O)(=O)O)c4cc(S(=O)(=O)O)cc(S(=O)(=O)O)c34)cc2)cc1`, the max response is -4.46%.

On to `O=C(Nc1cc(C(=O)Nc2ccc(S(=O)(=O)O)cc2S(=O)(=O)O)cc(C(=O)Nc2ccc(S(=O)(=O)O)cc2S(=O)(=O)O)c1)Nc1cc(C(=O)Nc2ccc(S(=O)(=O)O)cc2S(=O)(=O)O)cc(C(=O)Nc2ccc(S(=O)(=O)O)cc2S(=O)(=O)O)c1`, for which the max response is -19.5%.

With `O=c1c(O)cc(C2Oc3cc(O)cc(O)c3CC2O)cc2c(C3Oc4cc(O)cc(O)c4CC3O)cc(O)c(O)c12` (stereo unspecified), the max response came to 13.9%.

Still in this test, the particulars now being: Drosophila S3 cells, BODIPY lipid droplet/cell ratio, laser cytometry; measured here: lipid channel max response; cells loaded with oleic acid.
With `O=C(Nc1ccc(C(=O)Nc2ccc(C(=O)Nc3ccc(S(=O)(=O)O)c4cc(S(=O)(=O)O)cc(S(=O)(=O)O)c34)cc2)cc1)Nc1ccc(C(=O)Nc2ccc(C(=O)Nc3ccc(S(=O)(=O)O)c4cc(S(=O)(=O)O)cc(S(=O)(=O)O)c34)cc2)cc1`, the max response was found to be 0.0462%.

With `O=C(Nc1cc(C(=O)Nc2ccc(S(=O)(=O)O)cc2S(=O)(=O)O)cc(C(=O)Nc2ccc(S(=O)(=O)O)cc2S(=O)(=O)O)c1)Nc1cc(C(=O)Nc2ccc(S(=O)(=O)O)cc2S(=O)(=O)O)cc(C(=O)Nc2ccc(S(=O)(=O)O)cc2S(=O)(=O)O)c1`, the max response was -13.3%.

In the case of `O=c1c(O)cc(C2Oc3cc(O)cc(O)c3CC2O)cc2c(C3Oc4cc(O)cc(O)c4CC3O)cc(O)c(O)c12` (stereo unspecified), the max response is 27.3%.
